Source: the supplement of paper PMC5641865, “A screen for kinase inhibitors identifies antimicrobial imidazopyridine aminofurazans as specific inhibitors of the Listeria monocytogenes PASTA kinase PrkA” (The Journal of Biological Chemistry, 2017)
± gives the standard deviation of the averaged measurements.
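Also: End-point A600 read in BHI broth at 37 °C with 2% DMSO, inhibition computed as (1 − OD with compound plus ceftriaxone ÷ OD with ceftriaxone only) × 100.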

These molecules were tested on Listeria monocytogenes 10403S (assay: growth inhibition relative to ceftriaxone-alone control; higher = stronger potentiation of ceftriaxone growth inhibition). Details: 10 µM; ceftriaxone 1 ug/ml; 12 h.
For `Cc1nc(NC(=O)N2CCC[C@H]2C(N)=O)sc1-c1ccnc(C(C)(C)C(F)(F)F)c1`, the growth inhibition was 24.9 ± 21%. `O=C1Nc2ccccc2/C1=C/Nc1ccc(-n2cncn2)cc1` showed a growth inhibition of 0.116 ± 3.5%. In the case of `COc1ccc(-c2coc3ncnc(N)c23)cc1`, the growth inhibition is reported as 8.14 ± 12%. With `CCS(=O)(=O)Nc1ccc2c(c1)/C(=C(/Nc1ccc(CN3CCCCC3)cc1)c1ccccc1)C(=O)N2` [Hesperadin] the growth inhibition was 19.3 ± 11%. In the case of `Cn1cc(C=C2C(=O)Nc3cccnc32)c2ccccc21`, the growth inhibition is reported as -13 ± 19%. Work on `CN(c1ccc(NC(=O)NCCN2CCOCC2)cc1)c1ccnc(Nc2ccc(CS(C)(=O)=O)cc2)n1` yielded a growth inhibition of -5.31 ± 3%. With `Cc1c(CN2CCN(C(=O)[C@H](C)O)CC2)sc2c(N3CCOCC3)nc(-c3cnc(N)nc3)nc12` the growth inhibition was 22.8 ± 8.1%. `Cc1cc2c(F)c(Oc3ncnn4cc(OC[C@@H](C)OC(=O)[C@H](C)N)c(C)c34)ccc2[nH]1` gave a growth inhibition of 100.2 ± 0.95%. Molecule `O=C(Cc1ccc(-c2ccc(OCCN3CCOCC3)cc2)cn1)NCc1ccccc1` has a growth inhibition of 33.6 ± 8.5%. `COc1ccc(CNC(=O)c2ccc(-c3cc(-c4nnc(C)o4)ccc3C)cc2)cc1` gave a growth inhibition of 9.02 ± 3.7%. `CCc1cccc(NC(=O)Nc2ccc(Oc3ccc4nc(NC(=O)OC)[nH]c4c3)cc2)c1` showed a growth inhibition of 9.75 ± 3.1%. With `Oc1cc(O)cc(/C=C/c2ccc(O)c(O)c2)c1` [Piceatannol] the growth inhibition was 29.4 ± 16%. In the case of `Fc1cccc(COc2ccc(Nc3ncnc4sc(-c5cccs5)cc34)cc2Cl)c1`, the growth inhibition is reported as -4.36 ± 4.4%. `CN(C)C/C=C/C(=O)Nc1cc2c(Nc3ccc(F)c(Cl)c3)ncnc2cc1O[C@H]1CCOC1` [Afatinib (BIBW2992)] showed a growth inhibition of 45.41 ± 0.44%. Molecule `COC(=O)Nc1nc2ccc(Oc3ccc(NC(=O)Nc4cccc(Cl)c4)cc3)cc2[nH]1` has a growth inhibition of -4.18 ± 4.6%. Molecule `CN(C)CCCn1c(-c2nonc2N)nc2cnccc21` has a growth inhibition of -5.31 ± 2.5%. With `CCOc1ccc2c(-c3ccnc(Nc4cccc(C(F)(F)F)c4)n3)cnn2n1` the growth inhibition was -8.14 ± 6.9%. For `NC(=O)c1ccc2c(-c3ccnc(NCCCO)n3)c(-c3ccc(F)cc3)nn2c1`, the growth inhibition was -7.27 ± 16%. For `CCS(=O)(=O)c1ccc(OC)c(Nc2ncc(-c3cccc(C(C)=O)c3)o2)c1`, the growth inhibition was 7.79 ± 2.2%. Work on `CC(C)(C)c1nc(-c2cccc(NS(=O)(=O)c3c(F)cccc3F)c2F)c(-c2ccnc(N)n2)s1` yielded a growth inhibition of 56.2 ± 26%. For `Fc1cc(-c2cccc3ncc(-c4cnn(C5CCNCC5)c4)nc23)cc(F)c1CN1CCOCC1`, the growth inhibition was 82.1 ± 22%. `COc1ccc(-c2cc3c(N)ncnc3o2)cc1` was tested, and the growth inhibition was -3.61 ± 1.9%. `CC1(C)CNc2cc(NC(=O)c3cccnc3NCc3ccncc3)ccc21` [Motesanib Diphosphate (AMG-706)] was tested, and the growth inhibition was 22.2 ± 22%.
